Ten molecules from PubChem BioAssay (NCI) can be followed below.

Assay [1] is described as follows: NCI Yeast Anticancer Drug Screen. Data for the rad50 strain (AID 155).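 Note: 0% = growth of vehicle-only cultures of the same strain.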 The following applies: S. cerevisiae rad50 strain growth inhibition, stronger effect = higher value. In outline:
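Inhibition values express reduced yeast growth in compound-treated cultures relative to vehicle-treated controls.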

A short description of assay [2]: NCI Yeast Anticancer Drug Screen. Data for the mec2-1 strain (AID 157). The following applies: S. cerevisiae mec2-1 strain, stronger effect = higher value. In outline: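 Growth inhibition is read against vehicle-treated controls after compound exposure of the mec2-1 yeast strain, which is defective in DNA damage repair or cell cycle control.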
Assay [3] can be described thus: NCI Yeast Anticancer Drug Screen. Data for the sgs1 mgt1 strain (AID 161).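 Note: 0% = growth of cultures given vehicle only.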 The following applies: S. cerevisiae sgs1 mgt1 strain, stronger effect = higher value. In outline: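 Percent growth inhibition was derived by comparing compound-exposed mutant yeast with vehicle-exposed cultures. The strain carries alterations in DNA damage repair.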
A short description of assay [4]: NCI Yeast Anticancer Drug Screen. Data for the cln2 rad14 strain (AID 165).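 Note: 0% = growth equal to vehicle treated cultures.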 The note with it: S. cerevisiae cln2 rad14 strain, stronger effect = higher value. The gist of the method:
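Growth inhibition, relative to vehicle-treated controls, is the read-out. The test organism is a yeast strain with defined genetic alterations, cln2 rad14.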

A short description of assay [5]: NCI Yeast Anticancer Drug Screen. Data for the bub3 strain (AID 167). The note with it: S. cerevisiae bub3 mutant strain, stronger effect = higher value. The gist of the method:
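Steps: expose the mutant yeast strain to compound; grow alongside vehicle-treated cultures; measure growth; express inhibition against the vehicle cultures.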

Assay [6] in a line: NCI Yeast Anticancer Drug Screen. Data for the mlh1 rad18 strain (AID 175). The note with it: S. cerevisiae mlh1 rad18 strain growth inhibition, stronger effect = higher value. The gist of the method:
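Cells of a genetically altered yeast strain, deficient in DNA damage repair, were treated with compound. Their growth was then compared with that of vehicle-treated cultures to give inhibition.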

Setting [7] is: at 5.0 µM (retest, dose inferred, filed as 0.5).
Setting [8] is: at 50.0 µM (retest, dose inferred, filed as 5.0).

The panel holds about 79,000 compounds, 15% with a hit somewhere; the sample as a whole holds those more often. Values without a mark were called inactive. Active and inactive are the calls of the source. Cut-off read from the data, not from the text of the source: active = growth inhibition above about 70%; inactive = the rest.

As for `CCOC(=O)CN1CCC(C(=O)CC2(O)C3(Cl)C4(Cl)C5(Cl)C(Cl)(Cl)C6(Cl)C4(Cl)C2(Cl)C6(Cl)C53Cl)CC1` (centres undefined), the growth inhibition in assay [1] (setting [7]) is 30%; in assay [1] (setting [8]), 98% (active); in assay [1] (at 50.0 µM) it was 98.8% (active); in assay [2] (setting [7]), 2%; in assay [2] (setting [8]), 99% (active); in assay [2] (at 50.0 µM), 99.2% (active). Further, the growth inhibition in assay [3] (setting [7]) was 51%; in assay [3] (setting [8]), 99% (active); in assay [3] (at 50.0 µM) it was 50.5%; in assay [4] (setting [7]), 58%; in assay [4] (setting [8]) it was 98% (active); in assay [4] (at 50.0 µM), 98.5% (active). Besides, the growth inhibition in assay [5] (setting [7]) was 20%; in assay [5] (setting [8]) it was 98% (active); in assay [5] (at 50.0 µM) it was 99.1% (active); in assay [6] (setting [7]) it was 62%; in assay [6] (setting [8]) it was 99% (active); in assay [6] (at 50.0 µM), 98.8% (active).

As for `COc1ccc(N=Cc2ccccc2O)cc1`, the growth inhibition in assay [1] (setting [7]) was -9%; in assay [1] (setting [8]), -57%; in assay [1] (at 50.0 µM), 8.1%; in assay [2] (setting [7]), 0%; in assay [2] (setting [8]), -33%; in assay [2] (at 50.0 µM), -8%. Also, the growth inhibition in assay [3] (setting [7]) is -8%; in assay [3] (setting [8]), -36%; in assay [3] (at 50.0 µM), 2.65%; in assay [4] (setting [7]) it was -4%; in assay [4] (setting [8]), -24%; in assay [4] (at 50.0 µM), 40.9%. The growth inhibition in assay [5] (setting [7]) was -27%; in assay [5] (setting [8]) it was -118%; in assay [5] (at 50.0 µM), -5.25%; in assay [6] (setting [7]), -7%; in assay [6] (setting [8]) it was -45%; in assay [6] (at 50.0 µM), -26.1%.

Consider `c1ccc(C2=NCCC(c3ccccc3)S2)cc1` (centres undefined), for which the growth inhibition in assay [1] (setting [7]) was -2%; in assay [1] (setting [8]), 5%; in assay [1] (at 50.0 µM), -2.55%; in assay [2] (setting [7]) it was -4%; in assay [2] (setting [8]) it was 3%; in assay [2] (at 50.0 µM), -4.1%. Besides, the growth inhibition is -3% in assay [3] (setting [7]); 4% in assay [3] (setting [8]); 55.5% in assay [3] (at 50.0 µM); -19% in assay [4] (setting [7]); -4% in assay [4] (setting [8]); -41.5% in assay [4] (at 50.0 µM). Further, the growth inhibition in assay [5] (setting [7]) is 2%; in assay [5] (setting [8]) it was 0%; in assay [5] (at 50.0 µM), 68.1%; in assay [6] (setting [7]) it was 0%; in assay [6] (setting [8]), 8%; in assay [6] (at 50.0 µM), 21.9%.

As for `OCCN1COc2cc3c(cc2C1)OCN(CCO)C3`, the growth inhibition in assay [1] (setting [7]) is 1%; in assay [1] (setting [8]), 11%; in assay [1] (at 50.0 µM), 17.4%; in assay [2] (setting [7]) it was -4%; in assay [2] (setting [8]) it was 1%; in assay [2] (at 50.0 µM) it was -4.9%. The growth inhibition in assay [3] (setting [7]) is -1%; in assay [3] (setting [8]), 14%; in assay [3] (at 50.0 µM), 13.2%; in assay [4] (setting [7]) it was 3%; in assay [4] (setting [8]), -5%; in assay [4] (at 50.0 µM), 42.9%. The growth inhibition in assay [5] (setting [7]) was 1%; in assay [5] (setting [8]) it was -3%; in assay [5] (at 50.0 µM) it was -6.35%; in assay [6] (setting [7]), -5%; in assay [6] (setting [8]), 10%; in assay [6] (at 50.0 µM), 16.2%.

Consider `COc1ccc(Oc2ccc(C(=O)C(CN(C)C)CN(C)C)cc2)cc1`, for which the growth inhibition is -4% in assay [1] (setting [7]); 96% (active) in assay [1] (setting [8]); 84% (active) in assay [1] (at 50.0 µM); -13% in assay [2] (setting [7]); 97% (active) in assay [2] (setting [8]); 87.8% (active) in assay [2] (at 50.0 µM). The growth inhibition is 11% in assay [3] (setting [7]); 98% (active) in assay [3] (setting [8]); 85.8% (active) in assay [3] (at 50.0 µM); -2% in assay [4] (setting [7]); 95% (active) in assay [4] (setting [8]); 87.8% (active) in assay [4] (at 50.0 µM). The growth inhibition was -3% in assay [5] (setting [7]); 96% (active) in assay [5] (setting [8]); 85.6% (active) in assay [5] (at 50.0 µM); 0% in assay [6] (setting [7]); 96% (active) in assay [6] (setting [8]); 86.5% (active) in assay [6] (at 50.0 µM).

With `O=C(c1ccc(OCC(O)CN2CCN(c3ccccc3)CC2)cc1)c1cc2ccccc2c2ccccc12` (centres undefined), the growth inhibition in assay [1] (setting [7]) was 13%; in assay [1] (setting [8]) it was 85% (active); in assay [1] (at 50.0 µM) it was 61%; in assay [2] (setting [7]), 12%; in assay [2] (setting [8]) it was 78% (active); in assay [2] (at 50.0 µM), 82.8% (active). Besides, the growth inhibition in assay [3] (setting [7]) was 17%; in assay [3] (setting [8]), 49%; in assay [3] (at 50.0 µM), 44.6%; in assay [4] (setting [7]), 3%; in assay [4] (setting [8]), 80% (active); in assay [4] (at 50.0 µM), 91.5% (active). Moreover, the growth inhibition is 10% in assay [5] (setting [7]); 91% (active) in assay [5] (setting [8]); 89.3% (active) in assay [5] (at 50.0 µM); 9% in assay [6] (setting [7]); 87% (active) in assay [6] (setting [8]); 96.2% (active) in assay [6] (at 50.0 µM).

For `CCCN(CCC)c1ccc(Cc2ccc(N(CCC)CCC)cc2N)c(N)c1`, the growth inhibition is -3% in assay [1] (setting [7]); 96% (active) in assay [1] (setting [8]); 97.8% (active) in assay [1] (at 50.0 µM); -5% in assay [2] (setting [7]); 98% (active) in assay [2] (setting [8]); 98.3% (active) in assay [2] (at 50.0 µM). Further, the growth inhibition in assay [3] (setting [7]) was -6%; in assay [3] (setting [8]), 99% (active); in assay [3] (at 50.0 µM), 44.5%; in assay [4] (setting [7]), -1%; in assay [4] (setting [8]) it was 91% (active); in assay [4] (at 50.0 µM) it was 97% (active). The growth inhibition in assay [5] (setting [7]) is -1%; in assay [5] (setting [8]), 96% (active); in assay [5] (at 50.0 µM) it was 96.8% (active); in assay [6] (setting [7]) it was -5%; in assay [6] (setting [8]), 95% (active); in assay [6] (at 50.0 µM) it was 98.1% (active).

Consider `CC(=O)Oc1c(C2CCCCC2)cc([N+](=O)[O-])cc1[N+](=O)[O-]`, for which the growth inhibition in assay [1] (setting [7]) is 96% (active); in assay [1] (setting [8]), 99% (active); in assay [1] (at 50.0 µM), 99.5% (active); in assay [2] (setting [7]), 91% (active); in assay [2] (setting [8]), 99% (active); in assay [2] (at 50.0 µM) it was 99.7% (active). In addition, the growth inhibition in assay [3] (setting [7]) is 98% (active); in assay [3] (setting [8]), 99% (active); in assay [3] (at 50.0 µM), 99.5% (active); in assay [4] (setting [7]), 79% (active); in assay [4] (setting [8]), 99% (active); in assay [4] (at 50.0 µM), 98% (active). For the same molecule, the figures for the growth inhibition in assay [5] (setting [7]), in assay [5] (setting [8]) and in assay [5] (at 50.0 µM) were 85% (active), 99% (active) and 99.5% (active), respectively.

As to `CC1CCCCC12C(C#N)(C#N)C2(C#N)C#N` (centres undefined), the growth inhibition is 22% in assay [1] (setting [7]); 90% (active) in assay [1] (setting [8]); 99.2% (active) in assay [1] (at 50.0 µM); 30% in assay [2] (setting [7]); 97% (active) in assay [2] (setting [8]); 99.3% (active) in assay [2] (at 50.0 µM). In addition, the growth inhibition in assay [3] (setting [7]) was 33%; in assay [3] (setting [8]), 97% (active); in assay [3] (at 50.0 µM), 99.5% (active); in assay [4] (setting [7]) it was 8%; in assay [4] (setting [8]) it was 89% (active); in assay [4] (at 50.0 µM) it was 99.2% (active). Moreover, the growth inhibition was 43% in assay [5] (setting [7]), 97% (active) in assay [5] (setting [8]) and 99.4% (active) in assay [5] (at 50.0 µM).

For the molecule `C[n+]1c(-c2ccc(/C=N\NC(=O)c3ccc(C(=O)N/N=C/c4ccc(-c5cn6ccsc6[n+]5C)cc4)cc3)cc2)cn2ccsc21`, the growth inhibition is 65% in assay [1] (setting [7]); 98% (active) in assay [1] (setting [8]); 90.6% (active) in assay [1] (at 50.0 µM); 81% (active) in assay [2] (setting [7]); 98% (active) in assay [2] (setting [8]); 86.7% (active) in assay [2] (at 50.0 µM). Besides, the growth inhibition is 72% (active) in assay [3] (setting [7]); 98% (active) in assay [3] (setting [8]); 84.5% (active) in assay [3] (at 50.0 µM); 27% in assay [4] (setting [7]); 98% (active) in assay [4] (setting [8]); 86.7% (active) in assay [4] (at 50.0 µM). Also, the growth inhibition in assay [5] (setting [7]) is 86% (active); in assay [5] (setting [8]) it was 98% (active); in assay [5] (at 50.0 µM), 83.8% (active); in assay [6] (setting [7]), 88% (active); in assay [6] (setting [8]), 97% (active); in assay [6] (at 50.0 µM) it was 91.5% (active).
